The experiment in a line: cytotoxicity in LNCaP prostate cells – cell-based, cell event count, single point, cytotoxicity control for prostate differentiation activator project, confirmation (AID 1076).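 Note: counts scatter-gated live cells after medium removal discards detached dead cells.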 The following applies: LNCaP cell loss, flow cytometry event count, 4 d, stronger effect = lower value. A general note: In flow cytometry, cells or beads pass a laser one at a time.

Structures are written as SMILES. Active and inactive are the calls of the source.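 Rule for the calls: active = cell event count below 40, meaning activity score above 60 where score is 100 minus count; inactive = the rest.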

As for `COc1ccc(-n2c3c(cc(C(=O)N4CCC(C)CC4)c2=O)C(=O)CC(C)(C)C3)cc1`, the cell event count runs as follows: (at 100 µM) 115 (inactive); (event count, at 10 µM) 93.
Take `Cc1oc(-c2ccc(Cl)cc2)nc1CN1CCC(C(=O)NCCCN2CCOCC2)CC1`: the cell event count was 12 (inactive) (at 100 µM) and 119 (event count, at 10 µM).
On to `COc1ccc(-n2cc(-c3ccccc3)c3c(N4CCN(CCO)CC4)ncnc32)cc1`, for which the cell event count (at 100 µM) was 12 (inactive) and the cell event count (event count, at 10 µM) was found to be 174.
For `CCOC(=O)C1CCN(c2nc3ccccc3nc2C(C#N)C(=O)OCCOC)CC1` (stereo not given), in that order: 17 (inactive) and 108.
Turning to `Cc1oc(-c2ccccc2F)nc1CN1CCC(C(=O)NCc2cccs2)CC1`, the cell event count is 107 (inactive) (at 100 µM) and 214 (event count, at 10 µM).
`CC(C)CCNC(=O)C1CCN(c2nc3ccccc3o2)CC1`: the cell event count is, setting by setting: (at 100 µM) 73 (inactive); (event count, at 10 µM) 110.
The corresponding values for `COc1ccc2cc3c(N)nn(C(=O)Cc4ccccc4OC)c3nc2c1` are 20 (inactive) and 287.
The corresponding values for `Cc1oc(-c2ccc(Cl)cc2)nc1CN1CCCC(C(=O)NCCCN2CCCC2=O)C1` (stereo not given) are 43 (inactive) and 258.
Regarding `Cc1ccc(Oc2ccc(S(=O)(=O)N3CCOCC3)cc2C(N)=O)c(-n2nc3ccccc3n2)c1`, the cell event count (at 100 µM) is 5 (inactive) and the cell event count (event count, at 10 µM) came to 126.
In the case of `Cc1ccc(NC(=O)N2CCCN(Cc3ccc(F)cc3)C2)cc1C`, the cell event count reads like this: (at 100 µM) 13 (inactive); (event count, at 10 µM) 142.
With `COCCCN(C(=O)Nc1ccccc1)C(C)c1ccncc1` (stereo not given), the cell event count is, setting by setting: (at 100 µM) 238 (inactive); (event count, at 10 µM) 387.
Turning to `CCCCn1c2c(c3ccccc31)CCc1nonc1-2`, the cell event count runs as follows: (at 100 µM) 134 (inactive); (event count, at 10 µM) 128.
With `Cc1oc(-c2ccc(Cl)cc2)nc1CN1CCC(C(=O)N2CCc3ccccc3C2)CC1`, the cell event count is, setting by setting: (at 100 µM) 18 (inactive); (event count, at 10 µM) 320.
With `CCN(CC)CCCNc1oc(-c2cccc(Cl)c2)nc1C#N`, the cell event count by setting is: (at 100 µM) 32 (inactive); (event count, at 10 µM) 227.
For `COc1ccc(-c2nc(CN3CCC(C(=O)N4CCc5ccccc54)CC3)c(C)o2)cc1OC`, the cell event count reads like this: (at 100 µM) 16 (inactive); (event count, at 10 µM) 298.
In the case of `O=C(Nc1nc(-c2ccccc2)cs1)C1CCCCN1S(=O)(=O)c1ccccc1` (stereo not given), the cell event count (at 100 µM) was 234 (inactive) and the cell event count (event count, at 10 µM) turned out to be 210.
For `CCc1nnc(NC(=O)CSc2nc3ccccc3s2)s1`, in that order: 209 (inactive) and 142.
`c1ccc(OCCCn2nnc(-c3cccnc3)n2)cc1`: the cell event count is 123 (inactive) (at 100 µM) and 126 (event count, at 10 µM).
Regarding `COC(=O)c1cc2oc3ccccc3c2n1CC(=O)Nc1ccccc1OC`, the cell event count runs as follows: (at 100 µM) 169 (inactive); (event count, at 10 µM) 184.
For `COc1ccc(Cc2nc(-c3ccc(-n4cccc4)cc3)no2)cc1OC`, the cell event count (at 100 µM) is 17 (active) and the cell event count (event count, at 10 µM) came out at 28.
Consider `COc1ccc(CCN2CCC(Nc3nc4ccccc4n3Cc3ccc(F)cc3)CC2)cc1`, for which the cell event count is 11 (inactive) (at 100 µM) and 728 (event count, at 10 µM).
As to `CCc1cc(C)cc(OCCNC(=O)c2ncn[nH]2)c1`, the cell event count was 171 (inactive) (at 100 µM) and 54 (event count, at 10 µM).
In the case of `COc1ccc(CCNC(=O)C2CCCN(Cc3nc(-c4ccccc4C)oc3C)C2)cc1OC` (stereo not given), the cell event count (at 100 µM) is 12 (inactive) and the cell event count (event count, at 10 µM) turned out to be 190.
Turning to `COc1ccc(Nc2nc(N)nc(CN3CCC(Cc4ccccc4)CC3)n2)cc1`, the cell event count is, setting by setting: (at 100 µM) 6 (active); (event count, at 10 µM) 7.5.
For `Cc1ccc(Cn2c(C(=O)NCCCN3CCOCC3)cc3sccc32)cc1`, in that order: 279 (inactive) and 379.
In the case of `Cc1oc(-c2ccc(Cl)cc2)nc1CN1CCCC(C(=O)NCCCN2CCOCC2)C1` (stereo not given), the cell event count (at 100 µM) was 42 (inactive) and the cell event count (event count, at 10 µM) amounted to 182.
`Cc1oc(-c2ccccc2F)nc1CN1CCC(C(=O)NC2CC2)CC1`: the cell event count (at 100 µM) was 363 (inactive) and the cell event count (event count, at 10 µM) is 496.
With `C=C(C)Cn1c(-c2ccccc2)nc2ccccc21`, the cell event count was 16 (inactive) (at 100 µM) and 106 (event count, at 10 µM).
Regarding `CN(C)c1ccc(-c2nn3c(-c4ccc(Cl)cc4Cl)nnc3s2)cc1`, the cell event count (at 100 µM) is 6 (active) and the cell event count (event count, at 10 µM) is 65.5.
For `CCn1c(=N)n(CC(O)COc2cccc(C)c2)c2ccccc21` (stereo not given), in that order: 2 (active) and 50.5.
As for `c1cncc(-c2nc3ccccc3o2)c1`, the cell event count (at 100 µM) is 49 (inactive) and the cell event count (event count, at 10 µM) came out at 89.5.
On to `CN(C)CCCN1c2ccccc2CCc2ccc(Cl)cc21`, for which the cell event count by setting is: (at 100 µM) 43 (inactive); (event count, at 10 µM) 74.
The corresponding values for `CCn1c(=O)cc(SCC(=O)NCCCN2CCN(c3ccccc3F)CC2)c2ccccc21` are 6 (inactive) and 338.
In the case of `COc1ccc(S(=O)(=O)Nc2ccc(F)c(Cl)c2)cc1OC`, the cell event count (at 100 µM) is 18 (inactive) and the cell event count (event count, at 10 µM) worked out at 144.
For `CCSc1nnc(Cn2c(=O)sc3ccccc32)n1-c1ccccc1C`, in that order: 249 (inactive) and 171.
Take `CCOc1ccc(OCC)c(NC(=O)C2CCCN(S(=O)(=O)c3c(C)noc3C)C2)c1` (stereo not given): the cell event count (at 100 µM) is 187 (inactive) and the cell event count (event count, at 10 µM) came out at 260.
Consider `Cc1ccc(Nc2cc(=O)n(C3CCCCC3)c(=O)[nH]2)cc1C`, for which the cell event count (at 100 µM) was 3 (active) and the cell event count (event count, at 10 µM) turned out to be 62.5.
Take `CCN1C(=O)OC2(CCCCC2)C1(C)O` (stereo not given): the cell event count is 230 (inactive) (at 100 µM) and 174 (event count, at 10 µM).
`Cn1c(C(=O)NCCCN2CCN(c3cccc(Cl)c3)CC2)cc2c(=O)n(C)c3ccccc3c21`: the cell event count is 46 (inactive) (at 100 µM) and 251 (event count, at 10 µM).
The corresponding values for `N=c1c(C(=O)NC2CCCC2)cc2c(=O)n3ccccc3nc2n1C1CCCC1` are 12 (active) and 55.
Consider `CCC(C(=O)Nc1ccccc1OC)n1c(C(=O)OC)cc2ccsc21` (stereo not given), for which the cell event count is 41 (inactive) (at 100 µM) and 270 (event count, at 10 µM).
Regarding `COc1ccc(S(=O)(=O)CCC(=O)O)cc1`, the cell event count is 153 (inactive) (at 100 µM) and 47 (event count, at 10 µM).
On to `COc1ccc2nc(NC(=O)C(NS(=O)(=O)c3cccs3)C(C)C)sc2c1` (stereo not given), for which the cell event count is 67 (inactive) (at 100 µM) and 253 (event count, at 10 µM).
In the case of `Cc1ccccc1-c1nc(CN2CCC(C(=O)NCCC3=CCCCC3)CC2)c(C)o1`, the cell event count is, setting by setting: (at 100 µM) 11 (inactive); (event count, at 10 µM) 93.5.
`CC(C)(C)c1ccc(C(O)CCCN2CCC(C(O)(c3ccccc3)c3ccccc3)CC2)cc1` (stereo not given): the cell event count is 12 (inactive) (at 100 µM) and 90 (event count, at 10 µM).
Take `Cc1nc2ncnn2c(C)c1CCC(=O)NCCCN1CCN(c2cccc(Cl)c2)CC1`: the cell event count (at 100 µM) was 95 (inactive) and the cell event count (event count, at 10 µM) came out at 148.
The corresponding values for `COc1cccc(-c2cc(C(=O)N3CCCc4ccccc43)no2)c1` are 9 (inactive) and 336.
For `O=C1CCCc2c1cc(C(=O)NC1CCSC1=O)c(=O)n2-c1ccccc1` (stereo not given), in that order: 253 (inactive) and 155.
For `CC(C)(C)OC(=O)N1CCC(C(=O)N2CCCCCC2)CC1`, the cell event count (at 100 µM) was 223 (inactive) and the cell event count (event count, at 10 µM) stood at 123.
Regarding `COC(=O)C1=C(C)N=c2s/c(=C/c3cccs3)c(=O)n2C1c1cccs1` (stereo not given), the cell event count was 125 (inactive) (at 100 µM) and 320 (event count, at 10 µM).

The values are drawn from PubChem BioAssay AID1076 (NMMLSC, 2008).
